LT uptake inh – anthrax lethal toxin internalization inhibition. Cells, anthrax lethal toxin internalization, FRET ratio (460/530). Potency, µM (highest dose often 40 µM), usual class: inhibitors. 0.67% of 70,000 active. AID 912; also: nearly all actives have a fitted effect of over 50% in size
AmpC inh no det – blocks E. coli AmpC beta-lactamase in absence of detergent; AmpC nitrocefin hydrolysis, absorbance 480 nm, no detergent; 1.8% of 71,000 active; Potency, µM (doses to about 28.7 µM); P00811
Target sequence (P00811 whole entry, looked up): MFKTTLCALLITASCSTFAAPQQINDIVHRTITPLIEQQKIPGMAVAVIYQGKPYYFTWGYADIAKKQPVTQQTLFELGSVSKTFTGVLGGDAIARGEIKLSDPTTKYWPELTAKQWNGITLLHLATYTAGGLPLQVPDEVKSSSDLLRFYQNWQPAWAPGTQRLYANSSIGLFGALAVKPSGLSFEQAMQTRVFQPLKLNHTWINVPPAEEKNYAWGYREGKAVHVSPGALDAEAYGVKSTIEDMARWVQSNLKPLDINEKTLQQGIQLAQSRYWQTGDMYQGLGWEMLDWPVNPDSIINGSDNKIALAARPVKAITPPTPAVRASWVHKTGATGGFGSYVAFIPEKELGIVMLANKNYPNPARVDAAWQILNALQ
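AmpC, 20 mM phosphate pH 7.0; 15 min cpd preinc, RT; start with nitrocefin (800 uM stock); A480 kinetic read, 20 s intervals, 4 min. No-enzyme wells = negative control.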
AmpC det inh – AmpC beta-lactamase inhibition, detergent assay; P00811; purified AmpC, nitrocefin hydrolysis with detergent; Potency, µM (top dose mostly 28.7 µM); 0.09% of 71,000 active; AID 584; active = well fitted curve in the direction sought with a large enough effect; inconclusive = small, poorly fitted or top-dose-only effect
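E. coli AmpC (5.3 nM) in 20 mM phosphate pH 7.0 with 0.01% Triton X-100, preincubated 15 min RT with compound; nitrocefin (2 uL of 800 uM stock) hydrolysis followed by 480 nm absorbance every 20 s over 4 min.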
SmPrx2 inh – inhibitors of Schistosoma mansoni peroxiredoxin 2 | S. mansoni Prx2 activity coupled to TGR/GSH (TGR is thioredoxin glutathione reductase), NADPH fluorescence loss, qHTS | Potency, µM | 0.07% of 65,000 active
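Enzyme mix: 100 uM NADPH, 25 nM TGR, 700 uM GSH, 50 nM Prx2 in 100 mM phosphate pH 7.4, 10 mM EDTA, 0.01% Tween-20. 15 min RT with compound; NADPH/GSH added, H2O2 starts reaction; NADPH fluorescence read 8 min.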
Of the large screens only hits and unclear results are named; the others gave an inactive call; [ ] = dose if it differs, or a comment. Sampled rows, rich in hits. Any-hit rate of the full collection: about 2.4%. Unless noted, calls follow the shape of the full dose curve.

O=C(O)[C@H]([C@H]1NCCS1)N1C(=O)c2ccccc2C1=O	none
Cc1c(Cc2ccccc2)c(=O)oc2cc(OCc3nn[nH]n3)ccc12	LT uptake inh inconclusive, AmpC inh no det 10µM[single pt active]
Cc1nn2cc(-c3ccc(Cl)cc3)nc2s1	none
CN1CCN(C2=C(Cl)C(=O)N(c3cccc(Cl)c3)C2=O)CC1	none (no result: SmPrx2 inh)
Cc1cccc(N2CCN(C(=O)c3cc4c(=O)n(C)c5ccccc5c4n3C)CC2)c1C	AmpC inh no det 4µM[single pt active]
Oc1c(Cl)cc(Cl)cc1Sc1cc(Cl)cc(Cl)c1O	LT uptake inh 3.2µM, AmpC inh no det inconclusive (no result: SmPrx2 inh)
COc1ccc(NC(=O)CN(C)S(=O)(=O)c2cccc3cccnc23)cc1	none
CCn1ncc(C2=NOC(C(=O)Nc3c(C)nn(Cc4ccc(F)cc4)c3C)C2)c1C (stereo unspecified)	none
CCOC(=O)N1CCN(c2c(NCCc3ccc(OC)c(OC)c3)c(=O)c2=O)CC1	AmpC inh no det 4µM[single pt active]
O=C1C(Cl)=C(Cl)C(=O)C(Cl)=C1Cl	LT uptake inh inconclusive, AmpC inh no det 13µM (no result: SmPrx2 inh)
C/C=C/C=C/C=O	none (no result: SmPrx2 inh)
N#CCSc1nc2scc(-c3cccs3)c2c(=O)n1CCc1ccccc1	AmpC inh no det 7.94µM
COc1ccc(C(=O)N2CCC3(CCCN(Cc4cc(C(F)(F)F)cc(C(F)(F)F)c4)C3)CC2)cc1	none
Cc1noc(C)c1C(=O)N1CCC2(CCCN(C(=O)Nc3ccccc3)C2)CC1	none
O=C(O)COc1ccc(C(=O)Cc2ccc3c(c2)OCCCO3)c(O)c1	none
CCN1CCN(c2ncnc3ccc(Br)cc23)CC1	none
CO[C@@H]([CH2][Hg])CN1C(=O)c2ccccc2S1(=O)=O.Cn1c(=O)c2nc[nH]c2n(C)c1=O	LT uptake inh inconclusive, SmPrx2 inh 1.29
O=C(Nc1cccc(Cl)c1)c1ccc2c(=O)n3c(nc2c1)CCCCC3	LT uptake inh 12.6µM
C=CCn1c(SCn2nnc3ccccc3c2=O)nc2scc(-c3cccs3)c2c1=O	none
COc1ccc(C2=NOC(C(=O)Nc3ccc(C)cc3)C2)cc1OC (stereo unspecified)	none
CC(C)CN(CC(C)C)c1nnc(N)s1	AmpC inh no det 4µM[single pt active]
CS(=O)(=O)c1sc2nc(-c3cccs3)cc(-c3ccccc3)c2c1N	LT uptake inh inconclusive, AmpC inh no det 10µM[single pt active]
Cc1cc(C)n(-c2ccc(C(=O)OCC(=O)c3ccc(Br)s3)cc2)n1	AmpC inh no det 13µM[single pt active]
CC(C)(C)c1cc(Br)ccc1OCC(=O)Nc1ncn[nH]1	LT uptake inh 7.94µM (no result: SmPrx2 inh)
CCN(CC)CCOc1c(Br)ccc2c1sc1nc3n(c(=O)c12)CCC3	LT uptake inh 7.9µM (no result: SmPrx2 inh)
C=CCn1c(COc2ccccc2)nnc1SCc1ccc(C#N)cc1	none (no result: LT uptake inh)
CCn1c(=O)c2ccccc2n2c(SCC(=O)NCc3cccs3)nnc12	none
Oc1c(Cl)cc(C(c2cc(Cl)c(O)c(Cl)c2)C(c2cc(Cl)c(O)c(Cl)c2)c2cc(Cl)c(O)c(Cl)c2)cc1Cl	none
COc1ccc(Cn2c(=O)[nH]c3cc(C(=O)NCc4ccc5c(c4)OCO5)ccc3c2=O)cc1	AmpC inh no det 12.6µM[single pt active]
CCCCC(=O)Nc1cc(N(C)C)nc2ccccc12	none
CC1Cc2ccccc2N1C(=O)CSc1nnc(NC(=O)Cc2cccs2)s1 (stereo unspecified)	LT uptake inh inconclusive, AmpC inh no det 12.6µM[single pt active]
OCCN1CCN(c2ncnc3ccc(Br)cc23)CC1	AmpC inh no det 4µM[single pt active]
CCOC(=O)N1CCN(c2c(NCc3cccs3)c(=O)c2=O)CC1	AmpC inh no det 4µM[single pt active]
CCn1c(=O)c2cc(C(=O)NCCN3CCOCC3)sc2c2ccccc21	AmpC inh no det 3.98µM[single pt active]
Nc1nc(-c2ccccc2)cc(-c2ccccc2O)n1	none
Cn1c(=O)oc2cc(S(=O)(=O)N3CCC(C(=O)NCC4COc5ccccc5O4)CC3)ccc21 (stereo unspecified)	AmpC inh no det 3.98µM[single pt active]
O=C(Nc1ccc(F)c(Cl)c1)c1ccc2c(=O)n3c(nc2c1)CCCCC3	none
Nc1c(S(=O)(=O)O)cc(Nc2ccc(Nc3nc(Cl)nc(Nc4ccc(S(=O)(=O)O)cc4)n3)c(S(=O)(=O)O)c2)c2c1C(=O)c1ccccc1C2=O	LT uptake inh inconclusive, AmpC det inh 13µM
O=C(c1csnn1)N1CCC2(CC1)CCN(c1cccc(-c3ccccc3)c1)CC2	none
NC(=O)c1cccc2c1C(=O)N(C1CCCCC1)C2	AmpC inh no det 4µM[single pt active]
O=C(CCc1nc2ccccc2[nH]1)NC1CCCCC1	AmpC inh no det 4µM[single pt active]
CCC(C)c1ccc2oc(-c3ccc(NC(=O)c4ncn[nH]4)cc3)nc2c1 (stereo unspecified)	LT uptake inh inconclusive, AmpC inh no det 13µM[single pt active]
CN(C)c1cc(NC(=O)CN2CCOCC2)c2ccccc2n1	AmpC inh no det 4µM[single pt active]
Nc1nc(Cl)nc2c1ncn2[C@@H]1O[C@@H](COP(=O)(O)OP(=O)(O)OP(=O)(O)O)[C@@H](O)[C@H]1O	none
CC[C@H](C(=O)[C@H](C)[C@H](O)[C@H](C)CCc1ccc(C)c(O)c1C(=O)O)[C@H]1O[C@](CC)([C@@H]2CC[C@@](O)(CC)[C@H](C)O2)C[C@H]1C	LT uptake inh 0.32µM
Cc1ccccc1-c1ccc2ncnc(NCc3cccnc3)c2c1	LT uptake inh inconclusive
COCCNS(=O)(=O)c1ccc(C2CNC(=O)C2)cc1 (stereo unspecified)	AmpC inh no det 3.98µM[single pt active]
[C-]#[N+]/C(C#N)=C\c1cc(C(C)(C)C)c(O)c(C(C)(C)C)c1	LT uptake inh 0.1µM (no result: AmpC inh no det, AmpC det inh, SmPrx2 inh)
Cc1ccc(Cl)cc1N1CCN(C(=O)c2cc3c(=O)n(C)c4ccccc4c3n2C)CC1	AmpC inh no det 4µM[single pt active]
CCn1ncc(C2=NOC(C(=O)Nc3c(C)n(C)n(-c4ccccc4)c3=O)C2)c1C (stereo unspecified)	AmpC inh no det 4µM[single pt active]
CN(C)Cc1cc(C(C)(C)C)ccc1-c1ccc(C(C)(C)C)cc1CN(C)C	none
O=C(c1cnccn1)N1CCC2(CCCN(Cc3nccs3)C2)CC1	none
N#CC(=C1CCCC1)c1nc(-c2ccccc2O)cs1	AmpC inh no det 6.31µM
CC(C)(C)c1cc(/C=C(\C#N)C(N)=S)cc(C(C)(C)C)c1O	LT uptake inh 7.9µM
O=C1c2ccccc2S(=O)(=O)N1CC(O)COc1ccc(Br)cc1 (stereo unspecified)	none (no result: SmPrx2 inh)
O=C(NCc1ccc2c(c1)OCO2)c1ccc2c(=O)n(C3CCCC3)c(=O)[nH]c2c1	LT uptake inh inconclusive, AmpC inh no det 7.94µM
COc1ccc(NC(=O)Nc2nnc(N3CCC(C)CC3)s2)cc1OC	AmpC inh no det 4µM[single pt active]
CC(C)[C@@]1(NC(=O)[C@@H]2C[C@H]3c4cccc5[nH]cc(c45)C[C@@H]3N(C)C2)O[C@@]2(O)[C@H]3CCCN3C(=O)[C@@H](Cc3ccccc3)N2C1=O	LT uptake inh inconclusive
COC(=O)[C@@]1(Cc2ccc(OC)cc2)[C@H]2c3cc(C(=O)N4CCCC4)n(CCc4ccc(O)c(O)c4)c3C[C@H]2CN1C(=O)c1ccccc1	LT uptake inh inconclusive (no result: SmPrx2 inh)
N#CCCS(=O)(=O)c1nnnn1-c1ccccc1	LT uptake inh 10µM, SmPrx2 inh inconclusive
Cn1c(C(=O)N2CCN(c3ncccn3)CC2)cc2c(=O)n(C)c3ccccc3c21	none
Cn1c(C(=O)N2CCCC2)cc2c(=O)n(C)c3ccccc3c21	none
O=S(=O)(c1cccc2c(I)cccc12)N1CCCNCC1	LT uptake inh 3.2µM
